Data taken from PubChem BioAssay (EPA / NIEHS).
Activity calls are given as the source filed them. The calls were made as follows: active = hit-call score of the fitted dose curve at least 0.9, where 1 is the maximum; inactive = score below 0.9.

These compounds were tested on CYP2C8 (gene 1558) (assay: LTEA_HepaRG_CYP2C8: Life Technologies and Expression Analysis (LTEA) Assay for CYP2C8 using HepaRG (AID 2283483)). Conditions: mRNA level, 48 h; actives raise or lower the signal.
Experimental: LTEA_HepaRG is a cell based, multiplexed-readout assay that uses HepaRG, a human liver cell line, with measurements taken at 48 hours after chemical dosing on a 96-well plate.LTEA_HepaRG_CYP2C8 is one of 102 assay component(s) measured in the LTEA HepaRG cell culture assay. It is a marker of NR mediated metabolism.Data from the assay component LTEA_HepaRG_CYP2C8 was analyzed into 1 endpoint. This assay endpoint, LTEA_HepaRG_CYP2C8, was analyzed with bidirectional fitting relative to DMSO as the negative control and baseline of activity. Using a type of inducible reporter, measures of mRNA induction for gain or loss-of-signal activity can be used to understand regulation of transcription factor activity. To generalize the intended target to other relatable targets, this assay endpoint is annotated to the cyp intended target family, where the subfamily is xenobiotic metabolism.
A total of 1060 chemcials from the ToxCast library were tested in eight-point concentration-response experiments. Cell culture and cytotoxicity assays were conducted at Thermo Fisher Scientific's Custom Services facility (Madison, WI). A single lot of human HepaRG cells (Thermo Fisher Scientific, Frederick, MD) was used for the cell culture experiments. 96-well format collagen type I coated plates of human HepaRG cells were prepared using established methods. Briefly, cryopreserved HepaRG cells were thawed, plated at a density of approximately 100,000 cells/well in HepaRG Thaw, Plate, and General Purpose media (HPRG770, Thermo Fisher Scientific), and incubated for 48 hours. 0.5% DMSO was selected as vehicle control to balance the requisite need of DMSO in HepaRG cultures to maintain differentiation (for example, baseline metabolism, proportions of hepatocytes vs. cholangiocytes), while enabling further hepatic receptor pathway activation (for example, PXR and CAR) in response to chemical exposure. 48 hours after plating, the culture medium was replaced with HepaRG Serum-Free Incudtion Media. Cells were exposed to each test chemical in duplicate and maintained in CO2 incubators for another 48 hours. Chemical plates were thawed to room temperature and 200x concentrations of treatment groups were prepared. 8-point conentration-reponse curves were made with the highest exposure at 100 uM, followed by half-log dilutions, all in 0.5% DMSO. Each test plate contained variouse controls, induction positive controls (1mM phenobarbital), cytotoxicity positive controls ([…] aflatoxin B1), vehicle controls (0.5% DMSO), and total lysis controls (0.5% DMSO). Cell morphology images were taken using an Essen IncuCyte FLR automated microscope, with six 96-well plates imaged in about 24 minutes. Images were captured and exported and JPEG files. Spent culture media was transfered to black-well plates for the LDH assay, and remaining media was sorted at -80 C for later use. Cells were treated with RLT buffer and frozen until shipped for gene expression analysis. Total RNA was isolated from the cell suspension in 75 uL of Buffer RLT (Qiagen, Germantown, MD 20874) by Quintiles/Expression Analysis (Durham, NC) using a custom isolation procedure. Total RNA from each plate well was transferred to a preamplification plate. Fluidigm's 96.96 Dynamic ArrayTM (Fluidigm, Amsterdam, the Netherlands) technology was used for gene expression analyses by quantitative reverse transcription polymerase chain reaction (qRT-PCR, performed by Quintiles/Expression Analysis, Durham, NC)89. Standard TaqManTM Assays (Applied Biosystems/ThermoFisher Scientific, Foster City, CA) were used to assess the expression of 93 genes selected based on their selectivity and sensitivity to important hepatic receptors known to be modulated by environmental chemicals; importance in human hepatocyte functionality; and hepatotoxicity. […]

With `c1ccc2c(c1)Nc1ccccc1S2` as the compound, how does the outcome read?
The outcome was “inactive”.

For `ClC1=C(Cl)C2(Cl)C3C(Cl)C(Cl)CC3C1(Cl)C2(Cl)Cl` (stereo not given), which AC50 is on record?
Its AC50 is 2.17 µM (active).

For `CC(C)(C)OOC(C)(C)C`, which outcome is on record?
Its outcome is “inactive”.

`ClC(Cl)(Cl)c1ccccc1` was tested. Which outcome did it give?
The outcome was “inactive”.

For `CC(Cc1ccc(OCC(=O)O)cc1)NCC(O)c1csc(C(F)(F)F)n1` (stereo not given), which outcome is on record?
Its outcome is “inactive”.

Which outcome does the source give for `CCN(CC)c1ccccc1` here?
Its outcome is “inactive”.

Which outcome does the source give for `O=C(O)C1C(C(=O)O)C2(Cl)C(Cl)=C(Cl)C1(Cl)C2(Cl)Cl` (stereo not given) here?
Its outcome is “inactive”.

How did the AC50 turn out when `CCOc1ccc(C(C)(C)COCc2cccc(Oc3ccccc3)c2)cc1` was run?
The AC50 was 3.05 µM (active).

For `O=[N+]([O-])c1ccc(Cl)c(Cl)c1`, which outcome is on record?
Its outcome is “inactive”.

For `OCC1CO1` (stereo not given), which outcome is on record?
The outcome was “inactive”.

How did the AC50 turn out when `O=P(Oc1ccccc1)(Oc1ccccc1)Oc1ccccc1` was run?
The AC50 was 12.4 µM (active).

For `CCCCc1ccccc1`, which outcome is on record?
The outcome was “inactive”.

How did the AC50 turn out when `CCOP(=S)(Oc1ccc([N+](=O)[O-])cc1)c1ccccc1` (stereo not given) was run?
Its AC50 is 2.42 µM (active).

With `COCCOCCO` as the compound, how does the outcome read?
Its outcome is “inactive”.

`CCCCN(CCCC)N=O` was tested. Which outcome did it give?
The outcome was “inactive”.

`CCOS(=O)(=O)OCC` was tested. Which outcome did it give?
Its outcome is “inactive”.

With `CN(C)C(=O)Cl` as the compound, how does the outcome read?
Its outcome is “inactive”.

With `Cc1ccc([N+](=O)[O-])cc1C` as the compound, how does the outcome read?
The outcome was “inactive”.

For `Cc1cccc(N)c1`, which outcome is on record?
The outcome was “inactive”.

How did the outcome turn out when `CCOC(=O)c1ccccc1C(=O)OCC` was run?
Its outcome is “inactive”.

How did the outcome turn out when `Nc1cc2c3c(c1)C(c1ccccc1)=N[C@@H](NC(=O)c1cccnc1)C(=O)N3CC2` was run?
The outcome was “inactive”.

For `c1nc[nH]n1`, which outcome is on record?
The outcome was “inactive”.

For `CCCN(CCC)c1c([N+](=O)[O-])cc(C(C)C)cc1[N+](=O)[O-]`, which AC50 is on record?
The AC50 was 13.2 µM (active).

For `Nc1ccc2ccccc2c1`, which outcome is on record?
Its outcome is “inactive”.

`c1ccc(OP(Oc2ccccc2)Oc2ccccc2)cc1` was tested. Which outcome did it give?
The outcome was “inactive”.

Which outcome does the source give for `O=P1(N(CCCl)CCCl)NCCCO1` (stereo not given) here?
Its outcome is “inactive”.

`[N-]=[N+]=[N-]` was tested. Which AC50 did it give?
The AC50 was 79.9 µM (active).

`O=C(O)C(Cl)Cl` was tested. Which outcome did it give?
Its outcome is “inactive”.

`CCOP(=S)(OCC)SCSCC` was tested. Which outcome did it give?
Its outcome is “inactive”.

Which outcome does the source give for `CCCCCCCc1ccc(O)cc1` here?
The outcome was “inactive”.

For `O=[N+]([O-])c1ccccc1`, which outcome is on record?
The outcome was “inactive”.

For `CC(Cl)(Cl)C(=O)O`, which outcome is on record?
The outcome was “inactive”.

`c1cc2c3c(cccc3c1)CC2` was tested. Which outcome did it give?
The outcome was “inactive”.

`CSC(C)(C)C=NO` was tested. Which outcome did it give?
Its outcome is “inactive”.

How did the outcome turn out when `Nc1ccc(Cl)cc1` was run?
The outcome was “inactive”.

Which AC50 does the source give for `CCC1(c2ccccc2)C(=O)N=C(O)NC1=O` (stereo not given) here?
The AC50 was 50 µM (active).

How did the outcome turn out when `ClC(Cl)c1ccccc1` was run?
Its outcome is “inactive”.

For `CCC(C)(C)c1ccc(O)cc1`, which outcome is on record?
Its outcome is “inactive”.

With `CCNc1nc(Cl)nc(NC(C)(C)C)n1` as the compound, how does the AC50 read?
Its AC50 is 2.37 µM (active).

How did the outcome turn out when `Cc1ccc(N)cc1N` was run?
Its outcome is “inactive”.
